This note sets out measurements from the supplement of paper PMC12669032.

Values without a mark were called inactive.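 Rule for the calls: active = AUC reduced over 20% with Padj below 0.05 in at least 2 of 3 replicates; inactive = otherwise.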

Common to all, as to test: growth AUC relative to DMSO control (median of replicates) (fraction); higher = more growth (less inhibition), active = hit call of the paper
Common to all, as to settings: 20 µM; 24 h

One assay relates to Akkermansia muciniphila. The gist of the method:
(§1)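 Area under the growth curve was normalised to the plate median of solvent-only wells, except on the industrial chemical plate, where row and column medians were used. Curves came from gut bacterial monocultures grown anaerobically at 37 °C in mGAM with 20 µM compound (1% DMSO), starting at OD600 0.05 and read at OD600 every hour for 24 h. The minimum OD of each curve was set to 0, and values are medians of three biological replicates grown on separate days.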

The next assay concerns Bacteroides caccae. The method in brief: as §1
A further assay has as its system Bacteroides clarus. The method in brief:
as §1

In the next assay the test system is Bacteroides dorei. The method in brief: as §1
A further assay deals with Bacteroides stercoris. The gist of the method:
as §1

The subject of assay [1] is Bacteroides thetaiotaomicron. The method in brief:
as §1

A further assay deals with Bacteroides uniformis. The gist of the method: as §1
In assay [2] the test system is Bifidobacterium longum subsp. longum. The method in brief:
as §1

A further assay relates to Clostridium difficile. The method in brief: as §1
The next assay deals with Collinsella aerofaciens. The method in brief: as §1
In the next assay the test system is Coprococcus comes. The gist of the method:
as §1

In the next assay the test system is Escherichia coli ED1a. The method in brief: as §1
A further assay has as its system Escherichia coli IAI1. The method in brief: as §1
The test system of the next assay is Eubacterium rectale. The method in brief: as §1
Assay [3] has as its system Fusobacterium nucleatum subsp. animalis. The gist of the method:
as §1

The test system of a further assay is Lactobacillus gasseri. The gist of the method:
as §1

Another assay has as its system Lactobacillus paracasei. The method in brief:
as §1

Another assay concerns Odoribacter splanchnicus. The method in brief:
as §1

Assay [4] has as its system Parabacteroides distasonis. The method in brief:
as §1

For the next assay, the system named is Parabacteroides merdae. The method in brief:
as §1

Consider `COC(=O)c1cccc(C)c1S(=O)(=O)NC(=O)Nc1nc(OCC(F)(F)F)nc(N(C)C)n1`, for which the “growth AUC” value in the assay on Akkermansia muciniphila was 0.973; in the assay with Bacteroides caccae, 0.963; in the assay on Bacteroides clarus, 0.995; in the assay on Bacteroides dorei, 1.01; in the assay with Bacteroides stercoris it was 1.01; in [1], 0.985. The “growth AUC” value is 0.981 in the assay with Bacteroides uniformis; 0.992 in assay [2]; 0.987 in the assay on Clostridium difficile; 1.01 in the assay with Collinsella aerofaciens; 0.967 with Coprococcus comes; 0.992 in the assay with Escherichia coli ED1a. In addition, the “growth AUC” value is 0.997 in the assay on Escherichia coli IAI1; 0.963 in the assay on Eubacterium rectale; 0.956 in assay [3]; 1.05 in the assay with Lactobacillus gasseri; 0.936 in the assay on Lactobacillus paracasei; 0.997 in the assay with Odoribacter splanchnicus. Also, the “growth AUC” value in [4] was 1.02; in the assay on Parabacteroides merdae, 0.99.

Consider `COC(=O)C(C)Oc1ccc(Cl)cc1Cl` (stereo not given), for which the “growth AUC” value with Akkermansia muciniphila is 0.964; in the assay on Bacteroides caccae it was 1.05; with Bacteroides clarus it was 1; with Bacteroides dorei it was 1.05; in the assay on Bacteroides stercoris, 0.849; in assay [1], 1.01. The “growth AUC” value with Bacteroides uniformis was 1.05; in [2], 1; in the assay with Clostridium difficile, 1.03; in the assay on Collinsella aerofaciens it was 0.987; in the assay on Coprococcus comes, 1.01; with Escherichia coli ED1a, 1.01. The “growth AUC” value was 0.988 with Escherichia coli IAI1; 1.14 in the assay on Eubacterium rectale; 0.95 in [3]; 0.991 in the assay with Lactobacillus gasseri; 1.01 in the assay with Lactobacillus paracasei; 1.11 in the assay with Odoribacter splanchnicus. Further, the “growth AUC” value is 0.996 in assay [4] and 1.01 in the assay on Parabacteroides merdae.

Turning to `Clc1ccc(CSc2ccc(Cl)cc2)cc1`, the “growth AUC” value in the assay on Akkermansia muciniphila is 0.977; in the assay on Bacteroides caccae, 1.02; in the assay with Bacteroides clarus, 0.99; in the assay on Bacteroides dorei, 0.956; in the assay on Bacteroides stercoris, 0.969; in [1], 1.03. The “growth AUC” value in the assay with Bacteroides uniformis was 0.998; in [2], 1.02; in the assay with Clostridium difficile, 1.04; in the assay with Collinsella aerofaciens, 0.984; with Coprococcus comes it was 1.03; with Escherichia coli ED1a, 1. Also, the “growth AUC” value is 0.989 in the assay with Escherichia coli IAI1; 1.05 in the assay with Eubacterium rectale; 1.07 in assay [3]; 0.98 in the assay with Lactobacillus gasseri; 1.02 in the assay on Lactobacillus paracasei; 1.07 with Odoribacter splanchnicus. The “growth AUC” value in [4] was 1; with Parabacteroides merdae it was 0.979.

Take `CCOC(=O)C(C)Oc1ccc(Oc2nc3ccc(Cl)cc3o2)cc1` (racemic): the “growth AUC” value in the assay on Akkermansia muciniphila is 1.1; in the assay with Bacteroides caccae, 0.973; with Bacteroides clarus it was 0.96; in the assay on Bacteroides dorei, 0.94; with Bacteroides stercoris, 0.898; in assay [1], 0.971. Also, the “growth AUC” value was 0.981 in the assay with Bacteroides uniformis; 0.989 in [2]; 1.01 in the assay on Clostridium difficile; 0.947 in the assay with Collinsella aerofaciens; 0.993 in the assay on Coprococcus comes; 0.967 with Escherichia coli ED1a. Also, the “growth AUC” value was 0.949 in the assay on Escherichia coli IAI1; 0.987 with Eubacterium rectale; 0.929 in [3]; 0.91 in the assay on Lactobacillus gasseri; 0.97 in the assay with Lactobacillus paracasei; 1.01 with Odoribacter splanchnicus. Moreover, the “growth AUC” value is 0.824 in assay [4] and 0.969 in the assay on Parabacteroides merdae.

On to `CCNc1nc(NC(C)(C)C)nc(OC)n1`, for which the “growth AUC” value was 0.972 with Akkermansia muciniphila; 0.985 with Bacteroides caccae; 0.998 in the assay with Bacteroides clarus; 0.992 in the assay with Bacteroides dorei; 1.11 in the assay with Bacteroides stercoris; 0.987 in assay [1]. In addition, the “growth AUC” value with Bacteroides uniformis is 0.985; in assay [2] it was 1.02; in the assay on Clostridium difficile, 0.998; in the assay on Collinsella aerofaciens, 1.07; in the assay with Coprococcus comes it was 1.03; with Escherichia coli ED1a, 1.04. Further, the “growth AUC” value in the assay with Escherichia coli IAI1 is 1.03; in the assay with Eubacterium rectale it was 1.06; in assay [3] it was 1.01; in the assay with Lactobacillus gasseri, 1.03; in the assay on Lactobacillus paracasei, 1.01; in the assay with Odoribacter splanchnicus, 1.07. Besides, the “growth AUC” value in [4] was 1.07; in the assay with Parabacteroides merdae, 0.99.

Consider `Oc1c(Cl)cc(Cl)c(Cl)c1Cc1c(O)c(Cl)cc(Cl)c1Cl`, for which the “growth AUC” value in the assay on Akkermansia muciniphila was 0.193 (active); with Bacteroides caccae, 0.0131 (active); with Bacteroides clarus, 0.0212 (active); with Bacteroides dorei it was 0.0142 (active); with Bacteroides stercoris, 0.00917 (active); in assay [1] it was 0.00403 (active). Moreover, the “growth AUC” value is 0.0126 (active) with Bacteroides uniformis; 0.0988 (active) in [2]; 0.0083 (active) in the assay with Clostridium difficile; 0.0126 (active) with Collinsella aerofaciens; 0.19 (active) in the assay on Coprococcus comes; 0.867 in the assay on Escherichia coli ED1a. The “growth AUC” value with Escherichia coli IAI1 was 0.856; in the assay with Eubacterium rectale, 0.0106 (active); in [3], 0.078 (active); with Lactobacillus gasseri it was 0.037 (active); in the assay with Lactobacillus paracasei, 0.0796 (active); with Odoribacter splanchnicus, 0.018 (active). Further, the “growth AUC” value is 0.026 (active) in assay [4] and 0.0156 (active) in the assay with Parabacteroides merdae.

Turning to `CCOC(=O)C(C)Oc1ccc(Oc2cnc3cc(Cl)ccc3n2)cc1` (stereo not given), the “growth AUC” value with Akkermansia muciniphila was 1.01; in the assay with Bacteroides caccae, 0.978; with Bacteroides clarus it was 0.953; with Bacteroides dorei, 0.942; with Bacteroides stercoris it was 1.01; in assay [1], 0.992. Besides, the “growth AUC” value with Bacteroides uniformis is 0.932; in [2], 1.06; in the assay with Clostridium difficile, 1.03; in the assay with Collinsella aerofaciens, 1.02; in the assay with Coprococcus comes it was 1.01; in the assay with Escherichia coli ED1a it was 0.997. Besides, the “growth AUC” value with Escherichia coli IAI1 is 1.04; in the assay with Eubacterium rectale, 1.09; in [3], 1.03; with Lactobacillus gasseri it was 1.04; in the assay with Lactobacillus paracasei it was 0.95; with Odoribacter splanchnicus, 1.02. In addition, the “growth AUC” value in assay [4] was 0.971; with Parabacteroides merdae it was 0.956.
